The record followed here is PubChem BioAssay.

This test concerns the target Pantothenate synthetase (Mycobacterium tuberculosis (strain ATCC 25618 / H37Rv)) (UniProt P9WIL5). Description: Coupled enzyme confirmation of inhibitors against recombinant Mtb PanC (AID 375).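 Also: 0% = full reaction with vehicle and 100% = no enzyme background.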 As to conditions: coupled enzyme assay; at 10 µM, active compounds read high.

Values without a mark were called inactive. No rule for the calls is given here.

Sequence of Pantothenate synthetase (Mycobacterium tuberculosis (strain ATCC 25618 / H37Rv)) (P9WIL5 whole entry, looked up): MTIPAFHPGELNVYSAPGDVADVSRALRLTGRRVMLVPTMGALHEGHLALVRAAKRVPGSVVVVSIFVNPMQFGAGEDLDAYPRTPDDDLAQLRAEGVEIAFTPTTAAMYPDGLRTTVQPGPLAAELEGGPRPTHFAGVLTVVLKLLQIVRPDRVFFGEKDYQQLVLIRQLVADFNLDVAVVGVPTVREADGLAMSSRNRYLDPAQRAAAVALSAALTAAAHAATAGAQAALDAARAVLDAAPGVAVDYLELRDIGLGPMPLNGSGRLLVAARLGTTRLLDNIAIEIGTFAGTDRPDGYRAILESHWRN

The inhibition is the relative decrease from the control value, in per cent. As for `C[C@@H]1C[C@H]2[C@@H]3C[C@H](F)C4=CC(=O)C=C[C@]4(C)[C@@]3(F)[C@@H](O)C[C@]2(C)[C@@]1(O)C(=O)COC(=O)C(C)(C)C`, the inhibition is 0%.

`O=C(Cn1nc(-c2ccc(Cl)cc2)ccc1=O)NCCCN1CCN(Cc2ccccc2)CC1`: the inhibition was 2%.

Regarding `COc1ccc(CC(NC(C)=O)C(=O)NC2CCN(C(=O)Nc3ccc(C#N)cc3)CC2)cc1OC` (centres undefined), the inhibition is 10%.

Take `CCN1CCN(C(=O)c2cn(CC)c3ccc(S(=O)(=O)N(C)C)cc3c2=O)CC1`: the inhibition is 0%.

Take `CCOC(=O)C1CCCN(CCC(C)c2ccccc2)C1` (centres undefined): the inhibition was 1%.

For the molecule `Cc1ccccc1C(=O)NC1CCN(Cc2nnnn2Cc2ccccc2)CC1`, the inhibition was 4%.

In the case of `Cc1cc(NC(=O)c2ccc3c(c2)C(=O)N(Cc2cccnc2)C3=O)no1`, the inhibition is 0%.

`CNC(=O)CSc1nc2c(c(=O)n(C)c(=O)n2C)n1Cc1ccc(C)cc1`: the inhibition is 0%.

Turning to `CCN(CCCCOC(=O)c1ccc(OC)c(OC)c1)C(C)Cc1ccc(OC)cc1` (centres undefined), the inhibition is 9%.

On to `COc1ccc(S(=O)(=O)N2CCC(C(=O)Nc3c(F)cccc3F)CC2)cc1`, for which the inhibition is 2%.

Take `Cc1ccc(NC(=O)c2ccccc2F)nc1`: the inhibition was 2%.

`CCc1ccccc1NC(=O)c1ccoc1C`: the inhibition is 0%.

Regarding `COc1ccc(C(C)NC(=O)c2ccoc2C)cc1OC` (centres undefined), the inhibition was 5%.

As to `Nc1nnnn1NCc1cccc(OCc2ccccc2)c1`, the inhibition is 0%.

`Oc1c(Cl)cc(Cl)cc1Sc1cc(Cl)cc(Cl)c1O`: the inhibition was 0%.

As for `O=C1c2ccccc2-c2ccc(C(=O)N3CCOCC3)cc21`, the inhibition is 0%.

On to `COc1ccc2c(c1)CCc1c(C(=O)NCc3cccnc3)noc1-2`, for which the inhibition is 0%.

Take `COc1ccc(N2C(=O)C(Cl)=C(N3CCCC3)C2=O)cc1`: the inhibition is 0%.

For the molecule `COc1ccccc1NC(=O)c1ccc(COc2ccccc2OC)o1`, the inhibition was 0%.

For the molecule `COc1ccc(-c2cc3nc(C)c(CCC(=O)NCc4ccco4)c(C)n3n2)c(OC)c1`, the inhibition was 0%.

For `Cc1ccc(-n2nnnc2SCC(=O)c2cc(C)n(-c3cc(C)on3)c2C)cc1`, the inhibition is 4%.

In the case of `O=C(C1CCCCC1)N1CC(=O)N2CCc3ccccc3C2C1` (centres undefined), the inhibition was 3%.

For `C=CCn1c(SCC#N)nc2c(c1=O)C(C)(C)Cc1ccccc1-2`, the inhibition is 0%.

Regarding `COc1cccc(-c2noc(C3CCCN(C(=O)Cc4ccccc4)C3)n2)c1` (centres undefined), the inhibition is 0%.

Consider `CCOC(=O)c1[nH]c(C)c(C(=O)Nc2ccccc2F)c1C`, for which the inhibition was 3%.

`CN(C)S(=O)(=O)c1cccc(C(=O)Nc2cccnc2)c1`: the inhibition was 0%.

Consider `C/C(CC(O)(/C=N/O)c1ccccc1)=N\O` (centres undefined), for which the inhibition is 1%.

`COc1ccc(-c2nc(N3CCCC3)[nH]c(=O)c2C#N)cc1`: the inhibition was 0%.

For `CCn1c(SCC(=O)Nc2cccc(C)c2)nc2c(c1=O)SC(C)C2` (centres undefined), the inhibition is 1%.

Regarding `COc1ccc(N2CC(C(=O)Nc3ccc(F)cc3F)CC2=O)cc1` (centres undefined), the inhibition was 1%.

As for `CN1CCN(CC#CCC(O)(c2ccccc2)C2CCCC2)CC1` (centres undefined), the inhibition was 0%.

As for `OCCNc1nc2ccc(Cl)cc2[nH]1`, the inhibition is 0%.

For `Cc1cc(C)nc(NC2=NCC(=O)N2c2ccccc2Br)n1`, the inhibition is 0%.

`COCCCN1C(=O)C(O)=C(C(C)=O)C1c1ccccn1` (centres undefined): the inhibition was 3%.

Turning to `Cc1cc(C(=O)Nc2c(F)cc(F)cc2Br)no1`, the inhibition is 0%.

For the molecule `COC(=O)c1cnn2c(C(F)(F)F)cc(-c3ccco3)nc12`, the inhibition is 0%.

Take `O=C(Nc1ccccc1-c1ccccc1)NC1CCN(C(=O)N2CCOCC2)CC1`: the inhibition was 0%.

`COc1oc(-c2ccccc2)nc1C(F)(F)F`: the inhibition is 0%.

`CCCS(=O)(=O)N1CCC(C(=O)N2CCCC2)CC1`: the inhibition is 7%.

Take `CCn1c(SCC(=O)c2ccc(Cl)cc2)nnc1-c1ccoc1C`: the inhibition is 0%.

As for `CCNc1nc(NCC)n2c(SCc3nc4ccccc4c(=O)[nH]3)nnc2n1`, the inhibition was 1%.

For `CC(NS(=O)(=O)c1ccc(F)cc1)C(c1cccs1)N1CCN(C)CC1` (centres undefined), the inhibition is 0%.

As for `O=C(Nc1ccc(SC(F)F)cc1)c1ccc2nccnc2c1`, the inhibition was 0%.

For `Cc1onc(-c2c(Cl)cccc2Cl)c1C(=O)NCC1CCCO1` (centres undefined), the inhibition is 0%.

Take `Cc1ccccc1-n1nnnc1SCC(=O)Nc1ccc(S(=O)(=O)N2CCCC2)cc1`: the inhibition is 0%.

For `Nc1nc(NC(=O)c2cccs2)nn1-c1ccccc1`, the inhibition was 1%.

With `COc1ccccc1NC(=O)c1nnn(CC(=O)Nc2ccccc2)c1N`, the inhibition is 1%.

For the molecule `CC1(C)Cc2cccc(OCC(O)CN3CCN(c4ccccn4)CC3)c2O1` (centres undefined), the inhibition was 0%.

For `Cn1c(=N)n(CC(=O)O)c2ccccc21`, the inhibition was 9%.

`Cc1ccc(OCC(=O)N2CCN(C(=O)CCC3CCCC3)CC2)cc1`: the inhibition is 0%.

Turning to `Cc1cccn2c(=O)c3cc(C#N)c(=NC(=O)c4cccnc4)n(CC4CCCO4)c3nc12` (centres undefined), the inhibition was 0%.

As for `CCSC1=C(C#N)C(c2ccccc2OC)CC(=O)N1` (centres undefined), the inhibition was 4%.

For the molecule `Cc1c(NC(=O)c2ccc(Br)o2)c(=O)n(-c2ccccc2)n1C`, the inhibition is 0%.

In the case of `COc1cccc(Nc2cc(C)nc3ccccc23)c1`, the inhibition was 1%.

Take `OCC(O)CN1CCN(c2ccccc2)CC1` (centres undefined): the inhibition was 0%.

In the case of `Oc1c(I)cc(Cl)c2cccnc12`, the inhibition was 4%.

Consider `CCOC(=O)N1CCN(C(=O)CSCC(=O)Nc2nc(-c3ccc(OC)cc3)cs2)CC1`, for which the inhibition was 0%.

`CCSc1nnc(-c2ccc(OC)cc2)o1`: the inhibition is 0%.

As to `CC1CCN(S(=O)(=O)c2ccc(NC(=O)CSc3nnnn3C)cc2)CC1`, the inhibition is 2%.

Turning to `Cc1cc(=O)n(-c2ccc3ccccc3n2)[nH]1`, the inhibition is 6%.

Turning to `O=C(O)c1ccc2c(c1)N(Cc1ccccc1F)C(=O)c1ccccc1S2=O` (centres undefined), the inhibition was 0%.

Consider `COc1ccc(-c2cc3ccc(OCc4nn[nH]n4)cc3oc2=O)cc1`, for which the inhibition is 7%.

As for `COc1ccc(OC)c(NC(=O)CCN2CCC(C)CC2)c1`, the inhibition is 0%.

Consider `COc1ccc(CCN(C)CCCC(C#N)(c2ccc(OC)c(OC)c2)C(C)C)cc1OC` (centres undefined), for which the inhibition is 0%.

With `CC(=O)Nc1nnc(SCC(=O)NCC2CCCO2)s1` (centres undefined), the inhibition was 0%.

For `O=C(c1ccc(Cl)c(F)c1F)N1CCCC1`, the inhibition was 3%.

With `CCOc1cccc(C(=O)N2CCCCC2c2cccnc2)c1` (centres undefined), the inhibition is 0%.

`CC(=O)c1cccc(NC(=O)N2CCCc3ccccc32)c1`: the inhibition was 1%.

Regarding `CCOc1cc(C2/C(=C(/O)c3ccc(OC(C)C)cc3)C(=O)C(=O)N2CCCOC)ccc1O` (centres undefined), the inhibition is 0%.

Turning to `O=C(O)C1CC=CCC1C(=O)Nc1cccc(F)c1` (centres undefined), the inhibition is 3%.

`O=C(COc1ccc(S(=O)(=O)NC2CCCCC2)cc1Cl)NCC1CCCO1` (centres undefined): the inhibition is 0%.

For the molecule `CCOC(=O)C1=C(C)N(C)C(=O)NC1c1ccccc1OC` (centres undefined), the inhibition is 0%.

As to `O=S(=O)(NCCCCCNS(=O)(=O)c1ccccc1)c1ccccc1`, the inhibition is 6%.

As for `Cc1onc(-c2c(F)cccc2Cl)c1C(=O)Nc1nc2c(s1)CCCC2`, the inhibition is 0%.

Consider `COc1ccc(N=C2C(=O)Nc3ccccc32)cc1`, for which the inhibition was 0%.

With `CN(C(=O)c1c(Cl)nc2sccn12)C1CCCCC1`, the inhibition is 0%.

Consider `COc1ccc(C(NC(=O)c2ccco2)c2ccc(OC)c(OC)c2)cc1` (centres undefined), for which the inhibition was 0%.

As for `CC(=O)O[C@]1(C(C)=O)CC[C@H]2[C@@H]3C[C@H](C)C4=CC(=O)CC[C@]4(C)[C@H]3CC[C@@]21C`, the inhibition is 0%.

Take `CC1(C)CC(=O)C=C(NCc2ccncc2)C1`: the inhibition is 0%.

`Cc1ccc(-c2nc(CS(=O)CC(=O)NCCN(CC(C)C)CC(C)C)c(C)o2)cc1` (centres undefined): the inhibition is 4%.

For `COCCn1c(NCc2ccc(C)cc2)nc2c1c(=O)[nH]c(=O)n2C`, the inhibition was 10%.

On to `Cc1nc(SCC(=O)CC(=O)OC(C)C)c(C#N)c(C)c1C`, for which the inhibition was 0%.

Regarding `O=C(CCN1C(=O)c2ccccc2C1=O)NCCN1CCOCC1`, the inhibition was 0%.

Consider `Cc1ncc(CO)c2c1OC(C)(C)OC2`, for which the inhibition was 0%.

Consider `COc1cccc(CNc2cccc3cccnc23)c1O`, for which the inhibition was 0%.

Consider `Cc1ccc(S(=O)(=O)N[C@@H](C)C(=O)N2CCC(C(=O)N3CCC[C@H]3C(=O)O)CC2)cc1`, for which the inhibition is 0%.

As to `S=c1[nH]nc(-c2ccccc2)n1C1C=CCCC1` (centres undefined), the inhibition was 0%.

For `COc1ccc(S(=O)(=O)n2ccnc2)c2cccnc12`, the inhibition was 4%.

For `CCc1noc(C)c1C(=O)NCCc1ccc(OC)c(OC)c1`, the inhibition was 3%.

With `O=C(Nc1cccc(F)c1)C1C2C=CC3(CN(CCCN4CCOCC4)C(=O)C13)O2` (centres undefined), the inhibition was 0%.

On to `O=C(c1cccc2ccccc12)N1CCC(N2CCN(c3ccccc3)CC2)CC1`, for which the inhibition is 0%.

Regarding `CN(C)S(=O)(=O)Nc1ccc(Br)cc1F`, the inhibition was 0%.

Regarding `NC(=O)C1CCN(C(=S)c2cccs2)CC1`, the inhibition was 0%.

In the case of `C/C(=N\O)C(=O)NCCCNCCCN(C)C`, the inhibition was 2%.

In the case of `CCOc1ccc(NC(=O)CN(C)S(=O)(=O)c2cccs2)cc1`, the inhibition was 13%.

As for `O=C(Cn1cnc2c(oc3ccccc32)c1=O)N1CCN(c2ccccc2)CC1`, the inhibition was 1%.

As to `Cc1nc2ccccc2c2oc(C(=O)N3CCN(C(=O)c4ccco4)CC3)cc12`, the inhibition is 0%.

As for `Cc1ccc(-c2nn[nH]n2)cc1`, the inhibition was 0%.

Consider `COc1cccc2c(=O)c3c(cnn3C)n(C)c12`, for which the inhibition was 0%.

Consider `CS(=O)(=O)NCc1ccc(C(=O)NCc2ccccc2)cc1`, for which the inhibition was 4%.

Regarding `CCCCc1n[nH]c2c1C(=O)CC(C)(C)C2`, the inhibition was 0%.

Turning to `O=C(Nc1cccc(F)c1)c1cccc(S(=O)(=O)N2CCOCC2)c1`, the inhibition was 0%.

`O=C1c2ccccc2C(Nc2ccc(F)c(Cl)c2)N1Cc1ccco1` (centres undefined): the inhibition is 3%.

Regarding `OCc1nc2ccccc2n1CCCOc1ccccc1`, the inhibition is 0%.
